# High-throughput results from PubChem BioAssay.
# Rows were chosen to be rich in hits. Some 11% of all compounds tested hit in one or more screens of this group.
# HEK cytotox: HEK 293 cell cytotoxicity; hit rate 6.6% among 94,000; AID 1345083; Potency, µM (series often up to 115 µM), for inactives: at the highest dose activity change, negative = cytotoxicity, hits mostly inhibitors; HEK 293 viability, ATP luminescence (CellTiter-Glo), 48-72 h; further: on the % scale 0 is the no-effect control and ±100 the full control effect; nearly all actives have a fitted effect of over 60% in size
#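 Luminescence from cellular ATP, measured with CellTiter-Glo, indicates HEK 293 viability. Cells plated at 250 cells/well are treated with compound for 48 or 72 hr at 37 degree Celsius before reagent addition.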
# NPR1 antag: human Npr1 receptor antagonism; P16066; HEK293 hNpr1 GloSensor cGMP, ANP-stimulated luminescence; Potency, µM (series often up to 46.3 µM), for inactives: top-dose activity change, negative = inhibition, actives largely listed as inhibitors; hit rate 1.6% among 76,000; AID 1347048; calls by dose curve; further: on the % scale 0 is the no-effect control and ±100 the full control effect; nearly all actives have a fitted effect of over 60% in size
# Target sequence (P16066 whole entry, looked up): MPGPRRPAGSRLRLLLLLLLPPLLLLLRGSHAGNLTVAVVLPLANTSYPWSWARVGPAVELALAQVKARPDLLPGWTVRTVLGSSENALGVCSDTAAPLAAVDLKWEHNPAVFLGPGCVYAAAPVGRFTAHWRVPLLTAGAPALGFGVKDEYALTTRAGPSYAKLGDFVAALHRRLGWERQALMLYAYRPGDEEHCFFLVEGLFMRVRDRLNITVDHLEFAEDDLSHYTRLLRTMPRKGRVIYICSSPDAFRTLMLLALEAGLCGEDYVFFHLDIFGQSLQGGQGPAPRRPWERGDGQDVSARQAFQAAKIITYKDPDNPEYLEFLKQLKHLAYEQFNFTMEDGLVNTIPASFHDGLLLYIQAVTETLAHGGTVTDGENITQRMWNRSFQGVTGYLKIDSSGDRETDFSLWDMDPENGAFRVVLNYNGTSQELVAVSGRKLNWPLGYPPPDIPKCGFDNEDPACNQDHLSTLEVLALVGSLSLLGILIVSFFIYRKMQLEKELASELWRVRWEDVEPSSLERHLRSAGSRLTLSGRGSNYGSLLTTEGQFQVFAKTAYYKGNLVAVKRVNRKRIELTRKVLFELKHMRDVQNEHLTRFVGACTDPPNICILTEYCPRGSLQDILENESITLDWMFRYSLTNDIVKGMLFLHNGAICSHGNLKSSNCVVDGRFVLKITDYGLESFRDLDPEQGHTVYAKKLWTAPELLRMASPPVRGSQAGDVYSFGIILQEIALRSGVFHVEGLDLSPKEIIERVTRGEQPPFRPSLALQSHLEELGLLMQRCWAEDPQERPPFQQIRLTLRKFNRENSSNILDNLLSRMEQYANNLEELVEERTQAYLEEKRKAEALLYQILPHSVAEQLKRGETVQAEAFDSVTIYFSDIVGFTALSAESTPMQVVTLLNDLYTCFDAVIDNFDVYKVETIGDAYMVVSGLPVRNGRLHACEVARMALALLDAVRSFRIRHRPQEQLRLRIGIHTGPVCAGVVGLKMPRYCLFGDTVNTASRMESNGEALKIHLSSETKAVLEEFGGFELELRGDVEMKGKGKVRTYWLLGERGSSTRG
#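 Compound pre-incubated 30 min at room temperature on GloSensor-loaded HEK293 cells stably carrying hNpr1 and the pGS-40F cGMP biosensor. Stimulation uses hNppA at 0.1 nM final; luminescence is taken at baseline and 20 min post-agonist.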
# Luciferase inh: Photinus pyralis luciferase inhibition; Potency, µM (titrated, usually from 115 µM), usual class: inhibitors; hit rate 2.5% among 76,000; purified P. pyralis luciferase, luminescence, biochemical; further: on the % scale 0 is the no-effect control and ±100 the full control effect; nearly all actives have a fitted effect of over 65% in size
#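 Luminescence read by CCD imaging after purified firefly luciferase (10nM final) was added to substrate buffer holding 10uM D-luciferin and 10uM ATP, pH 7.5, pre-dosed with compound.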
# 3T3 cytotox: cytotoxic compounds in NIH 3T3 cells; NIH 3T3 viability, CellTiter-Glo ATP luminescence, 48-72 h; Potency, µM (titrated, usually from 96.7 µM), for inactives: at the top dose activity change, negative = cytotoxicity, most hits filed as inhibitors; hit rate 4.3% among 94,000; AID 1345082; further: on the % scale 0 is the no-effect control and ±100 the full control effect; nearly all actives have a fitted effect of over 55% in size
#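 Viability of NIH 3T3 cells after 48 or 72 hr compound treatment at 37 °C was assessed by CellTiter-Glo, with luminescence imaged following a 10 min room-temperature step.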
# NPR1 antag cnf: confirmation of human Npr1 natriuretic peptide receptor antagonists; hit rate 76% among 1,400; shares compounds with NPR1 antag; HEK293 hNpr1 cGMP GloSensor luminescence, ANP-stimulated; Potency, µM (highest dose often 57.6 µM), without a hit: at the top dose activity change, negative = inhibition, actives largely listed as inhibitors; calls by dose curve; further: nearly all actives have a fitted effect of over 70% in size
# Npr2 selectivity: selectivity test of Npr1 antagonists against human Npr2; AID 1347046; Potency, µM (highest dose often 57.6 µM), for inactives: at the top dose activity change, negative = inhibition, usual class: inhibitors; shares compounds with NPR1 antag; hit rate 67% among 1,400; HEK293 hNpr2 GloSensor cGMP luminescence, CNP-stimulated; calls by dose curve; further: nearly all actives have a fitted effect of over 70% in size
# FLuc inh counter: counter-screen for Npr1 antagonists: firefly luciferase inhibitors. hit rate 0.7% among 1,400. Potency, µM (top dose mostly 57.6 µM), inactives show at the top dose activity change, negative = inhibition, usual class: inhibitors. shares compounds with NPR1 antag. purified FLuc enzyme, luminescence, Km substrate. AID 1347047; further: 0% is about no effect
# GloSensor cGMP: control cell line activity, Npr1 antagonist counter-screen; shares compounds with NPR1 antag; HEK293 GloSensor cGMP, SNP-stimulated, luminescence; Potency, µM (series often up to 57.6 µM), for the others: top-dose activity change, negative = inhibition, most hits filed as inhibitors; hit rate 69% among 1,400; calls by dose curve; further: on the % scale 0 is the no-effect control and ±100 the full control effect; nearly all actives have a fitted effect of over 70% in size
# An asterisk follows results filed as active; i = inactive; ? = inconclusive; · = no result given; [ ] = dose if it differs, or a comment. Unless noted, the call rests on the fitted dose curve; in most records, active means well fitted curve in the direction sought with a large enough effect; inconclusive means small, poorly fitted or top-dose-only effect, or another doubt; inactive means no such curve, though single readings can be large; an effect the other way counts as inactive or inconclusive. Potency means the concentration at half of the fitted maximal effect.
SMILES,HEK cytotox,NPR1 antag,Luciferase inh,3T3 cytotox,NPR1 antag cnf,Npr2 selectivity,FLuc inh counter,GloSensor cGMP
COc1ccc(C(C)NC(=O)C2CCN(c3cc(C(F)(F)F)ncn3)CC2)cc1 (centres undefined),?,16µM*,i,?,24µM*,27µM*,2%,22µM*
CCCNC(=O)N1CCCCCC1CN1CCC(C)CC1 (centres undefined),-26%,·,·,-20%,·,·,·,·
Cc1cc(C)cc(-c2ccc(CN3CCCC3C(=O)Nc3ccccc3Cl)cc2)c1 (centres undefined),-15%,·,·,-18%,·,·,·,·
O=C(COc1ccccc1)NC1CCN(c2cc(-c3ccccc3)[nH]n2)CC1,?,-30%,i,?,·,·,·,·
Cc1nc(-c2ccc(F)cc2)n(CC(=O)Nc2cccc(Cl)c2)c(=O)c1CCO,?,-18%,i,?,·,·,·,·
COc1ccc(C(=O)N2CCC(Cc3nc(-c4ccc(F)cc4)no3)CC2)c(C)c1,?,1.4µM*,i,?,1.5µM*,2.2µM*,0%,1.7µM*
CCc1ccc(C(=O)N2CCN(C(=O)c3nnn4c3COC(c3ccc(C)cc3)C4)CC2)cc1 (centres undefined),?,?,i,-17%,19µM*,19µM*,-1%,19µM*
COc1ccc(CCNC(=O)c2ccc3oc(-c4ccnc(Cl)c4)nc3c2)cc1,-15%,·,·,-31%,·,·,·,·
CC(C)CNc1ccc2c(n1)C(C)(C(=O)NCCc1cnc[nH]1)CN(Cc1ccccc1)C2 (centres undefined),?,3%,i,32µM*,·,·,·,·
COCCCNC(=O)c1ccc(Cn2ccn3nc4c(c3c2=O)CCCC4)cc1,?,3%,i,?,·,·,·,·
O=C(NC1CCCc2c1[nH]c1c(Cl)cccc21)C1(c2ccccc2)CCOCC1 (centres undefined),-5%,1%,i,-23%,·,·,·,·
Clc1ccc(Nc2cnc3ccc(-c4ccccc4)nn23)nc1,?,?,i,?,·,·,·,·
COc1cc(Cl)ccc1C(=O)NC1CCN(c2cc(C(F)(F)F)nc(C)n2)CC1,?,?,i,?,22µM*,22µM*,2%,19µM*
O=C(NC1CCCN(c2cc(-c3ccccc3)[nH]n2)C1)c1ccc(F)cc1Cl (centres undefined),?,-19%,?,?,·,·,·,·
COc1ccccc1CN1CCc2nc(C(=O)Nc3cccc(C(F)(F)F)c3)oc2CC1,32µM*,?,i,28µM*,22µM*,24µM*,-8%,24µM*
CCOC(=O)C1=CN(CC(=O)Nc2c(C)cc(C)cc2C)S(=O)(=O)N=C1C,?,11µM*,i,-19%,24µM*,?,0%,27µM*
Cc1noc(C)c1CN1CCc2nc(C(=O)Nc3cccc(C(F)(F)F)c3)oc2CC1,?,32µM*,i,?,28µM*,31µM*,-11%[86.2 µM],20µM*
COc1ccc(-c2nnc(C[C@@H]3C[C@@H](C(C)C)[C@H](CNC(=O)c4ccc(F)cc4)C=C3C)o2)cc1,?,?,i,?,?,-25%,-1%,?
COc1ccc(C)cc1NC(=O)Cn1c(N(C)Cc2ccccc2)nc(C)cc1=O,?,13µM*,i,-32%,24µM*,24µM*,0%,31µM*
Cc1noc(C)c1CCC(=O)NC1CCCc2c1[nH]c1c(Cl)cccc21 (centres undefined),?,-30%,i,35µM*,?,?,0%,?
O=C(NCc1nnc2cc(-c3nc(C4CC4)no3)ccn12)c1ccc(F)c(F)c1,2%,?,i,-8%,·,·,·,·
O=C(NCc1ccccc1)C1CCN(Cc2ccccc2-c2cccnc2)CC1,-2%,·,·,-17%,·,·,·,·
Cc1cccc(N(C)c2ccc3nnc(-c4cc(C(=O)N(C)C)ccn4)n3n2)c1,-27%[172 µM],-3%[70.6 µM],i,?,·,·,·,·
FC(F)(F)c1cccc2c(N3CCOC(C(F)(F)F)C3)ccnc12 (centres undefined),?,10µM*,i,-46%,24µM*,?,4%,19µM*
O=C(Nc1ccc(Oc2ccccc2)cc1)O[C@@H]1CO[C@H]2[C@@H]1OC[C@@H]2NS(=O)(=O)c1ccc2ccccc2c1,?,?,i,?,17µM*,15µM*,-13%,11µM*
SMILES,HEK cytotox,NPR1 antag,Luciferase inh,3T3 cytotox,NPR1 antag cnf,Npr2 selectivity,FLuc inh counter,GloSensor cGMP
O=C1Nc2ccc(-c3ccccc3)cc2C(=O)N2CCN(C(=O)NC3CCCCC3)C[C@H]12,?,2%[70.6 µM],i,-30%[174 µM],·,·,·,·
CC(=O)NC1(C)CCCN(Cc2cccc(-c3cccc(F)c3)c2)C1 (centres undefined),?,-1%[70.6 µM],i,?,·,·,·,·
O=C([C@@H]1C[C@@H](O)[C@H](O)[C@@H]2NC(=S)N(c3ccc(F)cc3)[C@@H]21)N1CCCCC1,-2%[172 µM],2%[70.6 µM],?,-1%[138 µM],·,·,·,·
Cc1ccc(C2Cn3nnc(C(=O)N4CCN(C(=O)Cc5cccc(F)c5)CC4)c3CO2)cc1 (centres undefined),?,11µM*,i,3%,22µM*,22µM*,1%,22µM*
O=C(c1ccc(F)c(F)c1)N1CCN(C(=O)c2nnn3c2COC(c2ccc(Cl)cc2)C3)CC1 (centres undefined),-46%,13µM*,i,?,22µM*,22µM*,8%,19µM*
FC(F)(F)c1ccc(CN2CCC3(CC2)CC(c2cccnc2)=NO3)cc1,?,2.5µM*,i,?,6.9µM*,11µM*,2%,6.1µM*
COc1cccc(CNC(=O)C2CCc3nnc(C4CC4)n32)c1 (centres undefined),-23%[172 µM],·,·,-13%[138 µM],·,·,·,·
O=C(c1cc(F)ccc1F)N1CC(Oc2ccc(-c3nc(-c4ccccc4)no3)cc2)C1,?,?,?,-11%,·,·,·,·
COc1ccc(-c2cc(N3CCCN(C(=O)c4cccc(F)c4)CC3)n[nH]2)cc1,?,-1%,i,-8%,·,·,·,·
Nc1nc(NCc2ccc(Cl)cc2Cl)cc(C2CC(O)C2)n1 (centres undefined),?,7.1µM*,i,?,11µM*,19µM*,4%,9.7µM*
COc1cc(F)ccc1-c1cnc2n[nH]c(-c3ccccc3)c2n1,?,-16%[70.6 µM],i,?,·,·,·,·
